Laboratory results published in the supplement of paper PMC3334620.
The full ranking holds about 33,000 sequences; the median of “E-score (-0.5 to 0.5)” is about -0.032, and the highest 2% start at about 0.36. This excerpt belongs to a sample that is enriched for the highest values.

target: T1, Sko1 (UniProt Q02100); assay: PBM E-score (8-mer binding enrichment) (E-score (-0.5 to 0.5)); higher = stronger / more preferred TF binding; details: protein concentration: 200 nM; construct: GST-full length
T1 sequence: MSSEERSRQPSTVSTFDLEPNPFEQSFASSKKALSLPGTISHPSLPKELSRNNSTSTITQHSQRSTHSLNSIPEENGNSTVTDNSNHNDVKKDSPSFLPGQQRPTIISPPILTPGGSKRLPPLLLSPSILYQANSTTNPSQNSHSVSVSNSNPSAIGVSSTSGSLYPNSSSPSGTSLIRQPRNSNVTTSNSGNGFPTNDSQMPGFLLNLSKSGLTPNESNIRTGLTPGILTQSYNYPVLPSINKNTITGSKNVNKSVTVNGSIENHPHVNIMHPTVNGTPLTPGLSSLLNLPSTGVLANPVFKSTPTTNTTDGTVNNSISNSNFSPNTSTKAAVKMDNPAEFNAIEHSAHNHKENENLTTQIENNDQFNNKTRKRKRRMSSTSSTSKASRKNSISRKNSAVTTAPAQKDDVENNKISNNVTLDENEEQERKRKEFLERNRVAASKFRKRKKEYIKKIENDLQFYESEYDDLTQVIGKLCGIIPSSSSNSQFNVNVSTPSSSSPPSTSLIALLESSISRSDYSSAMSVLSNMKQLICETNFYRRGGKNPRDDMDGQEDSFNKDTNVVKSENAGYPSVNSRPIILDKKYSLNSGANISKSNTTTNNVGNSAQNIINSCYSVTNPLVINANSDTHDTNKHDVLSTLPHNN
Procedure: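 Universal 'all 10-mer' protein binding microarrays (Agilent AMADID 015681) probed with GST-tagged S. cerevisiae TFs (full-length or DBD) made by in vitro transcription/translation (PURExpress), about 100-200 nM. Bound TF was detected with fluorescent anti-GST. Each ungapped 8-mer (which stands for itself and its reverse complement) is scored by the PBM enrichment score (E-score), a modified Wilcoxon-Mann-Whitney statistic from -0.5 to +0.5, computed with the Universal PBM Analysis Suite. Scale: above 0.35 generally sequence-specific binding.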

Sequence	PBM E-score
ACGATTTA	0.328
ATCATATA	0.244
AGGTCACG	0.0716
GAAACGGA	0.15
TCGTAACA	0.275
ACGCAAGG	0.316
ACTCAGCT	-0.174
AGGACATC	-0.0352
AGTACGGA	-0.0994
AATTGTGA	0.233
CACGCCGG	-0.211
TGCGCGAA	0.169
CAAGTCGC	-0.173
AGTCATTC	0.135
CCCGCTAC	-0.15
CTTGAATC	-0.0656
TACACCGA	-0.177
GACTGGCC	-0.338
TAGCGCGA	-0.0664
AAGTCCAA	0.0276
ACGTAGTA	0.446
AAGTTTGC	0.0635
AATTGCGT	0.448
CTCCGCCC	-0.254
TGGCGGAA	-0.102

Sequence	PBM E-score
AGGTATTC	0.0465
CCACTGTC	-0.185
GTGCCTCA	-0.118
ATTACGGA	0.287
TGAAGACA	0.0964
GGTCATTA	0.232
AGGTTGAC	-0.0293
ACACGTAC	0.419
CAAGTACC	-0.0542
AAATGTCG	0.159
CCACGCAG	0.057
ATGGGTCG	-0.179
ATAACCAT	0.057
ACGTACCC	0.435
GAAATGGC	0.00268
CTTCTACC	-0.3
ACGTCTGG	0.331
CATGACTA	0.0134
CACGTTTA	0.321
AGATAGCC	-0.299
ACGTCGAA	0.292
ATGCAGGC	-0.024
ACACGTTA	0.318
AAGTGTCT	-0.135
AACTCAGG	-0.0444

Sequence	PBM E-score
CACGTATG	0.426
ATGTCCAA	0.0296
CATACGTA	0.485
CACGCTTA	0.116
CCAACGCA	0.117
CCTAAGAG	-0.0999
AAGTGACG	0.445
TACACTAA	-0.0348
AGAATCCC	-0.0186
AGTTGCAA	0.219
GAAAAGGA	-0.0667
GCTGGAAC	-0.188
CTGCGTAC	0.149
ATACGTCG	0.422
CGCGGTTA	-0.0722
CCGTTTAA	-0.0451
AACGCACA	0.161
GTACGCGA	0.277
CTTGTTAC	0.094
ACGTACGG	0.38
GGACGTGA	0.181
CCGTACAC	-0.0557
GCAACCGA	-0.129
ATCCGTAC	0.151
AAACACGT	0.413

Sequence	PBM E-score
GTCCAGTA	-0.0738
GTACGTTA	0.395
CGTAGAGC	0.116
GGTCTCCA	-0.19
AGAATACG	0.304
CACTAGAA	0.023
CCATGACC	-0.0889
ACGTCAAG	0.444
ATGGTGGC	-0.29
GAAACGTC	0.385
CTGACGTA	0.489
CATGCGTA	0.38
TGCTTCCA	-0.067
GTAACGAA	0.216
ACCAAGGC	-0.197
CGCGTGTA	0.227
ACGTAGAA	0.434
TAGTTACA	0.0798
ACCGTAAC	-0.135
CCCGTAAA	-0.102
GTCGATCA	-0.0654
CAACGTCC	-0.0395
CATGACAC	0.258
CGCACGTC	0.333
ACGTCCAC	0.314

Sequence	PBM E-score
ACGTGTGC	0.388
CACGTAAA	0.437
AGTACGTC	0.435
GCCTAGAA	-0.121
CTAACTTC	0.0478
GACGTATC	0.422
CTTACGCC	0.193
CCACGTCA	0.477
GTAACGCA	0.217
ACAATACT	0.151
AGCCTTTA	0.0785
TAACGTGA	0.274
GACGTAGC	0.436
TCGTCAAA	0.281
CTTCGTAA	0.287
ATGACGGA	0.419
AGAATGAC	0.377
AGTAATAC	0.0785
AGGTAGTG	-0.0666
CTCGTACC	0.123
GACGTAAA	0.456
ATTGGCAA	0.134
ACGACGGG	0.0518
CTGACGCC	0.159
CGTTTTGC	0.177

Sequence	PBM E-score
GACTCACC	-0.118
TGACAGAA	0.141
AACTCTCA	0.0877
ACTCAAAC	0.0881
ACGCCATG	0.368
AACCATAT	0.119
CGTTGCAC	0.11
GACACGTA	0.44
CAAATTAG	0.104
GACGTTAA	0.368
GACCAGCA	-0.185
ATCGTAAT	0.401
AACACGTC	0.401
CTAGACTA	-0.139
ACCTAGCG	-0.0355
ATCATAGA	0.205
TCACGTGA	0.336
ACGATTAC	0.369
CAATAGTC	-0.085
TTACATAA	0.407
GTCGTCAA	0.239
ACGTGTCA	0.378
ACGTGTAG	0.367
GCGTGTAC	0.227
ACCACGAA	0.131

Sequence	PBM E-score
AGTATTAC	0.331
CCGTGTAG	-0.181
AGTCACCA	-0.269
AGTCAGAA	-0.0299
CTCATGAC	0.285
AGGTCAAT	0.0656
GGAAGCTA	-0.135
GTTACGGA	0.0875
AAGTAAAG	-0.152
CAGCACCG	-0.198
ATTACGAA	0.453
AAAGAACG	0.143
AGCCAATG	-0.049
GTACATAA	0.306
CCGACGTC	0.309
CGTAAAAG	0.288
AATCATAG	0.126
GGTAAGAC	-0.0543
ACCGACGT	0.376
ACACGCAT	0.219
ATCGCGTA	0.326
CACTGACC	-0.26
AACGACGT	0.411
